# Reference: PubChem BioAssay (NCATS)
# Several values for one entry are separate records, joined by “and”; a condition that tells them apart may be missing. Equal entries are not always repeated. Results filed as inconclusive are left out. A call without a number means that no potency is given here. More than one record can exist for a structure, and the calls need not agree. Activity calls are given as the source filed them. Unless noted, calls follow the shape of the dose curve; as a rule, active = well fitted curve in the direction sought with a large enough effect; inconclusive = small, poorly fitted or top-dose-only effect, or another doubt; inactive = no such curve, though single readings can be large; an effect the other way counts as inactive or inconclusive.
# Key:
# [1] = biological target: Cytochrome P450 2D6 (Homo sapiens) (UniProt P10635); assay: Cytochrome P450 family 2 subfamily D member 6 (CYP2D6) small molecule antagonists: luciferase biochemical (cell-free) qHTS assay (AID 1645840; active = well fitted curve in the direction sought with a large enough effect in the repeat runs; an effect the other way counts as inactive or inconclusive; also: nearly all actives have a fitted effect of over 55% in size; also: potency is read from the fitted curve at half-maximal effect)
# Method in brief: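 P450-Glo luminescent screen: recombinant CYP2D6 enzyme–proluciferin substrate mix preincubated with compound 10 min at room temperature, then NADPH regeneration added for 1 h at room temperature. Detection reagent added for 20 min; luciferin light read as relative luminescence units.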
# [2] = biological target: Cytochrome P450 2C9 (Homo sapiens) (UniProt P11712); assay: Cytochrome P450 family 2 subfamily C member 9 (CYP2C9) small molecule antagonists: luciferase biochemical (cell-free) qHTS assay (AID 1645842; active = well fitted curve in the direction sought with a large enough effect in the repeat runs; an effect the other way counts as inactive or inconclusive; also: nearly all actives have a fitted effect of over 55% in size; also: potency is read from the fitted curve at half-maximal effect)
# Method in brief: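 Luminescence, after 20 min with luciferin detection reagent, reflected CYP2C9 turnover during a 1 h NADPH-driven reaction at 37C. Enzyme-substrate mix contained 0.4% bovine serum albumin and was preincubated with compound 10 min at room temperature.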
# [3] = Primary qHTS for inhibitors of nuclear receptor binding SET domain protein 2 (NSD2) in an isogenic RCH-ACV NSD2 p.E1099K mutant (9B) (AID 1645876); also: nearly all actives have a fitted effect of over 70% in size; also: potency is read from the fitted curve at half-maximal effect
# [4] = Primary qHTS for inhibitors of nuclear receptor binding SET domain protein 2 (NSD2) in an RCH-ACV wild type WT cells (2C) (AID 1645877); also: nearly all actives have a fitted effect of over 70% in size; also: potency is read from the fitted curve at half-maximal effect
# [5] = Viability counterscreen for antagonist of constitutive androstane receptor (CAR) against the NCATS DSHEA and TCM libraries (AID 1794837);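 also: compound exposure lasted 24 h before viability reading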
# Method in brief: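 HepG2-CYP2B6-hCAR cells (2,500/well) were allowed to attach for 5 h, then exposed to compounds with 48 uM CITCO for 24 h at 37C. Viability was read by CellTiter-Fluor fluorescence after 1 h.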
# [6] = Viability counterscreen for agonist of constitutive androstane receptor (CAR) against the NCATS DSHEA and TCM libraries (AID 1794838)
# Method in brief: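 HepG2-CYP2B6-hCAR cells (2,500/well) attached 5 h, then got compounds plus 0.75 uM PK11195 final. After 24 h at 37C, viability read by CellTiter-Fluor fluorescence (Ex/Em 405/540 nm).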
# [7] = biological target: Nuclear receptor subfamily 1 group I member 3 (Homo sapiens) (UniProt Q14994); assay: Primary qHTS for agonist of constitutive androstane receptor (CAR) against the NCATS DSHEA and TCM libraries (AID 1794839);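 also: HepG2 cells expressing human CAR with a CYP2B6 reporter plus PK11195 antagonist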
# Method in brief: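 HepG2-CYP2B6-hCAR cells (2,500/well) were attached for 5 h, then treated for 24 h at 37 °C with compounds plus 0.75 µM PK11195. Luciferase luminescence (ONE-Glo) was read, with CellTiter-Fluor viability (Ex/Em 405/540 nm).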
# Papain (Carica papaya) = Papain (Carica papaya) (UniProt P00784); assay: Primary qHTS assay for inhibitors of the protease papain (AID 1645873);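 also: papain turnover of Z-FR-AMC read as the AMC fluorescence gain over 10 min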
# [8] = NCATS anti-infectives library activity on the primary C. elegans qHTS viability assay (AID 1745855; calls by dose curve); conditions: C. elegans worm area imaging, day 7; at 41.8 µM (top of the series)
# Method in brief: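 Viability read-out is GFP fluorescence of PE254-GFP-FLuc C. elegans, measured by laser cytometry (488 nm) at day 0, 3 and 7. Ten L1 worms per well were incubated 7 days at 21 °C with compounds and bacterial capsules in S medium.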
# [9] = NCATS anti-infectives library activity on HEK293 viability as a counter-qHTS vs the C. elegans viability qHTS (AID 1745854);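 also: HEK293 cells exposed to compounds for 24 hr before the viability read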
# Method in brief: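 Compounds were acoustically plated (several concentrations, 1:5, final up to 41.7 uM), then 1500 HEK293 cells added per well and incubated 24 hr at 37C, 5% CO2. CellTiter-Glo was added and luminescence read after 10 min.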
# [10] = biological target: Rap guanine nucleotide exchange factor 3 (Homo sapiens) (UniProt O95398); assay: Confirmatory qHTS for antagonist of cAMP-regulated guanine nucleotide exchange factor 3 (EPAC1) (AID 1645880); also: nearly all actives have a fitted effect of over 55% in size
# Method in brief: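 Nucleotide exchange uses 100 nM EPAC1, 250 nM RAP1B-BODIPY-GDP and 50 uM GDP, with compounds in a concentration-titration series. After 5 min at room temperature, fluorescence (480 nm ex/540 nm em) is read every 5 min for 30 min. Data are normalized to control ATA and DMSO.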
# [11] = biological target: Rap guanine nucleotide exchange factor 3 (Homo sapiens) (UniProt O95398); assay: Confirmatory qHTS for agonist of cAMP-regulated guanine nucleotide exchange factor 3 (EPAC1) (AID 1645881);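 also: EPAC1 catalysed release of BODIPY-GDP from Rap1B seen as fluorescence loss; nearly all actives have a fitted effect of over 75% in size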
# [12] = biological target: Rap guanine nucleotide exchange factor 4 (Homo sapiens) (UniProt Q8WZA2); assay: Confirmatory qHTS for agonist of cAMP-regulated guanine nucleotide exchange factor 4 (EPAC2) (AID 1645884);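 also: nucleotide exchange releases bodipy-GDP from Rap1 and this lowers its fluorescence; nearly all actives have a fitted effect of over 65% in size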
# [13] = biological target: Rap guanine nucleotide exchange factor 4 (Homo sapiens) (UniProt Q8WZA2); assay: Confirmatory qHTS for antagonist of cAMP-regulated guanine nucleotide exchange factor 4 (EPAC2) (AID 1645885); also: nearly all actives have a fitted effect of over 25% in size
# [14] = biological target: Catechol O-methyltransferase (Homo sapiens) (UniProt P21964); assay: Confirmatory Screen for Target Class Profiling of Small Molecule Inhibitors of Methyltransferases (AID 1745852); conditions: MTase-Glo luminescence, SAH detection, recombinant enzyme; measured here: COMT max response; stronger effect = lower value
# [15] = biological target: Guanidinoacetate N-methyltransferase (Homo sapiens) (UniProt Q14353); assay: as above; conditions: MTase-Glo luminescence, SAH detection, recombinant enzyme; activity change, negative = inhibition: at 57.3 µM (top of the series)
# [16] = biological target: Nicotinamide N-methyltransferase (Homo sapiens) (UniProt P40261); assay: as above; conditions: MTase-Glo luminescence, SAH detection, recombinant enzyme; measured here: NNMT max response; stronger effect = lower value
# [17] = biological target: Phenylethanolamine N-methyltransferase (Homo sapiens) (UniProt P11086); assay: as above; conditions: MTase-Glo luminescence, SAH detection, recombinant enzyme; measured here: PNMT max response; stronger effect = lower value
# Chain of Phenylethanolamine N-methyltransferase (Homo sapiens) (P11086 whole entry, looked up): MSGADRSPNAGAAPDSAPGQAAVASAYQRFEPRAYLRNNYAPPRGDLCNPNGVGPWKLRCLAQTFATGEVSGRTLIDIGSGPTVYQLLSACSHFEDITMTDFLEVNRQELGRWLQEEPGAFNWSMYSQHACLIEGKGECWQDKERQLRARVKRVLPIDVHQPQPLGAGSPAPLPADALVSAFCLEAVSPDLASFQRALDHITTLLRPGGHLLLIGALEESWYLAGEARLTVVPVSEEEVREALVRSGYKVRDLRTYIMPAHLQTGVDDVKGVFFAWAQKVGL
# Chain of Cytochrome P450 2D6 (Homo sapiens) (P10635 whole entry, looked up): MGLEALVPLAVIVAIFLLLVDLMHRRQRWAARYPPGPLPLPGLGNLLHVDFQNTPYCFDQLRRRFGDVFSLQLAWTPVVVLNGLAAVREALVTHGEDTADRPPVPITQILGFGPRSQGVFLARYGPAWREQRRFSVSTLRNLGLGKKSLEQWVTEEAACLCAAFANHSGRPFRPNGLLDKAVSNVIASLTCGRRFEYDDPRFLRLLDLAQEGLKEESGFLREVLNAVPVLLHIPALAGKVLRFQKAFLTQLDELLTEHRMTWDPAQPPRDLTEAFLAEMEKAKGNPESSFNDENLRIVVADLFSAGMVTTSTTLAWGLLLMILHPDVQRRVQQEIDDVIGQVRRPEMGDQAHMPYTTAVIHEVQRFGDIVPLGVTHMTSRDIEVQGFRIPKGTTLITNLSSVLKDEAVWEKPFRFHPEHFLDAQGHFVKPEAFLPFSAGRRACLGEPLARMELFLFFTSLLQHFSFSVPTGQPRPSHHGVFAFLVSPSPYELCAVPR
# Chain of Cytochrome P450 2C9 (Homo sapiens) (P11712 whole entry, looked up): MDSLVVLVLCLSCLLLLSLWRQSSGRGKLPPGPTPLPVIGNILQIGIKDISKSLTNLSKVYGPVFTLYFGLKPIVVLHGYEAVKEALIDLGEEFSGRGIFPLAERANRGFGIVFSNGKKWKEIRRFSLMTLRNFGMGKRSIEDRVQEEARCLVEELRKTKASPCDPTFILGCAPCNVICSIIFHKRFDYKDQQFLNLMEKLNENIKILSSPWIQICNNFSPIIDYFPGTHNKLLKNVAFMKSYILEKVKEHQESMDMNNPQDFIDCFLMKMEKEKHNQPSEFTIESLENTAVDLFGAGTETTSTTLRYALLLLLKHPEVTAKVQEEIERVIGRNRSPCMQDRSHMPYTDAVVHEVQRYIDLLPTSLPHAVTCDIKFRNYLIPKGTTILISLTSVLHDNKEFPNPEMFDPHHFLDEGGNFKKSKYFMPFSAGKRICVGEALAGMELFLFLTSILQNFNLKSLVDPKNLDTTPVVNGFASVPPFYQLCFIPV
# Chain of Rap guanine nucleotide exchange factor 4 (Homo sapiens) (Q8WZA2 whole entry, looked up): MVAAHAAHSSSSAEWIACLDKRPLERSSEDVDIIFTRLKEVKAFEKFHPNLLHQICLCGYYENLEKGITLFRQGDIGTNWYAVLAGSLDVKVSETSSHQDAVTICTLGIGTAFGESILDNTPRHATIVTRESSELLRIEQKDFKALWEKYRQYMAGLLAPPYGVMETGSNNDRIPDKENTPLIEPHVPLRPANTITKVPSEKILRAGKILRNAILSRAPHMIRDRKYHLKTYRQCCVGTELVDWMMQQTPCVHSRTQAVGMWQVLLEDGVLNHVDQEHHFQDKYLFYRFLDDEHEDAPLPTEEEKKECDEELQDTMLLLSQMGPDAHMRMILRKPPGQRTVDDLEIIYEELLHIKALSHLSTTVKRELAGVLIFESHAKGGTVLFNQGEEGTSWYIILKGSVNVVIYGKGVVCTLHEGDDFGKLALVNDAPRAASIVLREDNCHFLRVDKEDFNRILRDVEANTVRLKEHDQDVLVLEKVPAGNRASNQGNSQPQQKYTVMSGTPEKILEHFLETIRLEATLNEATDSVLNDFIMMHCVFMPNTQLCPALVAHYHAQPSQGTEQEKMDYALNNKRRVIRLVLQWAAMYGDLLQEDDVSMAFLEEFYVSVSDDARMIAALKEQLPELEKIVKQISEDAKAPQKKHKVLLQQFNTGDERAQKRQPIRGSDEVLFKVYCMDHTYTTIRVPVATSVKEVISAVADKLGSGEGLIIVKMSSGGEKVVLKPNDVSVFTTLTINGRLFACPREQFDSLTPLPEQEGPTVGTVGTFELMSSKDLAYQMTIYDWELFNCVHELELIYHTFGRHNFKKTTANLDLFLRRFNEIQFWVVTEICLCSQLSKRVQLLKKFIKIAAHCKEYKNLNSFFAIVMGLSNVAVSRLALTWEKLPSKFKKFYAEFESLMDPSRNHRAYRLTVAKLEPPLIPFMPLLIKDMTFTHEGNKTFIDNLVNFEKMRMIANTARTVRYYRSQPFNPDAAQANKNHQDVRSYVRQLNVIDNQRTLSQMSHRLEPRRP
# Chain of Rap guanine nucleotide exchange factor 3 (Homo sapiens) (O95398 whole entry, looked up): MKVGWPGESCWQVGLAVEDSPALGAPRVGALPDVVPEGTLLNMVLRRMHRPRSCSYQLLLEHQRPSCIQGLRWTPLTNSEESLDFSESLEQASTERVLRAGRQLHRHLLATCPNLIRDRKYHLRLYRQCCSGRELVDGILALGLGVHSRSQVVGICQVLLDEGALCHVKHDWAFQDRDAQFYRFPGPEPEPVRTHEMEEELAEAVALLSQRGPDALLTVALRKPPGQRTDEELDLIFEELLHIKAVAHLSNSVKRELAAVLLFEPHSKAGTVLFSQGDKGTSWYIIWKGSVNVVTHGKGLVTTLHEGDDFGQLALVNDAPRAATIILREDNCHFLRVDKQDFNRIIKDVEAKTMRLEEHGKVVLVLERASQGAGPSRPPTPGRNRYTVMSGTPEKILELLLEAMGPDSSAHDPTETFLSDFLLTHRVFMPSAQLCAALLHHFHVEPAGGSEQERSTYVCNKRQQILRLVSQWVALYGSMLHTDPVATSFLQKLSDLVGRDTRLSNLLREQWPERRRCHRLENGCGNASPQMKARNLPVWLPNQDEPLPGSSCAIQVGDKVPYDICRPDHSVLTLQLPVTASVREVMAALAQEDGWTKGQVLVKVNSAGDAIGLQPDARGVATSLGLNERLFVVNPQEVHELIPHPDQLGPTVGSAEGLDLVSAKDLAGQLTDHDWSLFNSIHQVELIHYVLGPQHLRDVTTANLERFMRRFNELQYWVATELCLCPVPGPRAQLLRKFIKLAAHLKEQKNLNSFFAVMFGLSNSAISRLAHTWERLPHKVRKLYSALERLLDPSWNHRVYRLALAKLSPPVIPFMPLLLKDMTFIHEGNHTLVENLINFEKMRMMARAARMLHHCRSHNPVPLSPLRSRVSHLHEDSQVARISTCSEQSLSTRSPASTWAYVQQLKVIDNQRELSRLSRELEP
# Chain of Catechol O-methyltransferase (Homo sapiens) (P21964 whole entry, looked up): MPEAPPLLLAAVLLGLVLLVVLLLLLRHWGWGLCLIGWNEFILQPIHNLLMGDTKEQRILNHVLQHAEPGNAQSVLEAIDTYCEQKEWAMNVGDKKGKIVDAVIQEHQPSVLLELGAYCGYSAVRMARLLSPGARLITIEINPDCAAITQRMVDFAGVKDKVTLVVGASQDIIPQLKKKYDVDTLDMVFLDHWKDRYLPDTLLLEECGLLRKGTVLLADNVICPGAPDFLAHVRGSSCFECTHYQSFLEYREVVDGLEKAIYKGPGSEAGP
# Chain of Nicotinamide N-methyltransferase (Homo sapiens) (P40261 whole entry, looked up): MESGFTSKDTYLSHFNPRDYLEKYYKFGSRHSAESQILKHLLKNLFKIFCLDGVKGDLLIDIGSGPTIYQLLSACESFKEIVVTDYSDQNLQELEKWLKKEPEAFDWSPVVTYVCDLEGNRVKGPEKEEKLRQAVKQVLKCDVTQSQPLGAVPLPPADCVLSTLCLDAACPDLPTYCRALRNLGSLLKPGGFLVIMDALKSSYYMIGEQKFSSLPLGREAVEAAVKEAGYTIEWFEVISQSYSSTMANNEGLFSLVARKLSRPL
# Chain of Nuclear receptor subfamily 1 group I member 3 (Homo sapiens) (Q14994 whole entry, looked up): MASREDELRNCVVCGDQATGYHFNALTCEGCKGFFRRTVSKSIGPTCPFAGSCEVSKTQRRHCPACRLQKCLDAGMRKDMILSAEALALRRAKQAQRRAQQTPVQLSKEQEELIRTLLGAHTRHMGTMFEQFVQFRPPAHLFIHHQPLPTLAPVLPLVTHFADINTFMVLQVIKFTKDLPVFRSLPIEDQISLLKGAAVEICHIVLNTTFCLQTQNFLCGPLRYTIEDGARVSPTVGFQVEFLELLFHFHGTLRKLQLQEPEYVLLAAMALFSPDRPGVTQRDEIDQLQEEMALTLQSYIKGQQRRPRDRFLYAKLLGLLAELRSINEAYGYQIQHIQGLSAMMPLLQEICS
# Chain of Papain (Carica papaya) (P00784 whole entry, looked up): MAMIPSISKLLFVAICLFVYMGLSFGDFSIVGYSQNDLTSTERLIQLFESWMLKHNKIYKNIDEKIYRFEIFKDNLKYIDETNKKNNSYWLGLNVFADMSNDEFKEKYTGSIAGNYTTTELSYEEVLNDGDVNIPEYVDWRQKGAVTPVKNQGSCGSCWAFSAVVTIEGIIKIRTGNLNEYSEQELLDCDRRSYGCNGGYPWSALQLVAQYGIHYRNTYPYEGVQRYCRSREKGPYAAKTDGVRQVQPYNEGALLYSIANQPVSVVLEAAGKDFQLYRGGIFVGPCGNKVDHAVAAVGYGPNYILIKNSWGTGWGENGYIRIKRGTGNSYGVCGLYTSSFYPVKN
structure (smiles),measurement,setting,value
CCc1c2c(nc3ccc(OC(=O)N4CCC(N5CCCCC5)CC4)cc13)-c1cc3c(c(=O)n1C2)COC(=O)[C@]3(O)CC,Potency,[1],inactive
same,Potency,[2],inactive
same,Potency,[3],750 nM (active) and 235 nM (active)
same,Potency,[4],596 nM (active) and 118 nM (active)
NC(=O)N1c2ccccc2CC(=O)c2ccccc21,Potency,[1],inactive
same,Potency,[2],inactive
COc1ccc2c(c1)c(CC(=O)OCC(=O)O)c(C)n2C(=O)c1ccc(Cl)cc1,Potency,[1],inactive
same,Potency,[2],inactive
CO[C@@H]1[C@@H](OC(N)=O)[C@@H](O)[C@H](Oc2ccc3c(O)c(NC(=O)c4ccc(O)c(CC=C(C)C)c4)c(=O)oc3c2C)OC1(C)C,Potency,[1],inactive
same,Potency,[2],3.09 µM (active)
same,Potency,[3],inactive
same,Potency,[4],inactive
NNC(=O)c1ccncc1,Potency,[1],inactive
same,Potency,[2],inactive
same,Potency,[3],inactive
same,Potency,[4],inactive
same,outcome,[5],inactive
same,outcome,[6],inactive
same,outcome,[7],inactive
CCN(CC)CCn1c(=O)c(Cc2ccc(OC)cc2)nc2ccccc21,Potency,[1],7.56 µM (active)
same,Potency,Papain (Carica papaya),inactive
same,Potency,[3],inactive
same,Potency,[4],inactive
CC(C)(C)C(=O)OCOP(=O)(COCCn1cnc2c(N)ncnc21)OCOC(=O)C(C)(C)C,Potency,[1],inactive
same,Potency,[2],inactive
same,Potency,[3],7.5 µM (active) and 7.42 µM (active)
same,Potency,[4],6.68 µM (active) and 7.42 µM (active)
same,outcome,[8],inactive
CCC(=O)O[C@]1(C(=O)CCl)[C@@H](C)C[C@H]2[C@@H]3CCC4=CC(=O)C=C[C@]4(C)[C@@]3(F)[C@@H](O)C[C@@]21C,Potency,[1],11 µM (active)
same,Potency,[2],17.4 µM (active)
same,Potency,[3],23.5 µM (active)
same,Potency,[4],inactive and 1 nM (active)
CC(=O)Oc1ccccc1C(=O)Nc1ncc([N+](=O)[O-])s1,Potency,[1],8.71 µM (active)
same,Potency,[2],2.75 µM (active)
same,Potency,[3],inactive
same,Potency,[4],inactive
same,Potency,[9],inactive
CCOC(=O)c1ccc(OC(=O)CCCCCN=C(N)N)cc1,Potency,[1],0.0977 µM (active)
same,Potency,[2],inactive
same,Potency,[3],inactive
same,Potency,[4],23.5 µM (active)
same,Potency,[9],inactive
C[C@@H]1CN(c2c(F)c(N)c3c(=O)c(C(=O)O)cn(C4CC4)c3c2F)C[C@H](C)N1,Potency,[1],inactive
same,Potency,[3],inactive
same,Potency,[4],inactive
O=c1oc2c(O)c(O)cc3c(=O)oc4c(O)c(O)cc1c4c23,Potency,[1],inactive
same,Potency,[2],inactive
same,Potency,[4],inactive
C[C@@H](NCCCc1cccc(C(F)(F)F)c1)c1cccc2ccccc12,Potency,[1],30.9 nM (active) and 19 nM (active)
same,Potency,[2],26.8 µM (active)
same,Potency,[3],13.3 µM (active) and 18.6 µM (active)
same,Potency,[4],15 µM (active) and 14.8 µM (active)
CO[C@@]12[C@H](COC(N)=O)C3=C(C(=O)C(C)=C(N)C3=O)N1C[C@@H]1N[C@@H]12,Potency,[1],12.3 µM (active)
same,Potency,[2],inactive
same,Potency,[3],inactive
same,Potency,[4],inactive
COc1ccc(C(=O)CC(=O)c2ccc(C(C)(C)C)cc2)cc1,Potency,[1],inactive
same,Potency,[2],inactive
same,Potency,[3],inactive
same,Potency,[4],inactive
Nc1[nH]c(=O)ncc1F,Potency,[1],inactive
same,Potency,[2],inactive
same,Potency,[3],inactive
same,Potency,[4],inactive
CN1CCN(c2c(F)cc3c(=O)c(C(=O)O)cn(CCF)c3c2F)CC1,Potency,[1],inactive
same,Potency,[3],inactive
Cc1cccc(Nc2ccncc2S(=O)(=O)NC(=O)NC(C)C)c1,Potency,[1],inactive
same,Potency,[3],inactive
same,Potency,[4],inactive
COc1ncnc(NS(=O)(=O)c2ccc(N)cc2)c1OC,Potency,[1],inactive
same,Potency,[3],inactive
same,Potency,[4],inactive
CCOC(=O)c1ccc(C#Cc2ccc3c(c2)C(C)(C)CCS3)nc1,Potency,[1],inactive
same,Potency,[2],inactive
same,Potency,[3],inactive
same,Potency,[4],inactive
CN(C)CCc1c[nH]c2ccc(C[C@H]3COC(=O)N3)cc12,Potency,[1],inactive
same,Potency,[2],inactive
same,Potency,[3],inactive
same,Potency,[4],inactive
same,outcome,[10],inactive
same,outcome,[11],inactive
same,outcome,[12],inactive
same,outcome,[13],inactive
CCCCc1oc2ccc(NS(C)(=O)=O)cc2c1C(=O)c1ccc(OCCCN(CCCC)CCCC)cc1,Potency,[1],2.75 µM (active) and 3.38 µM (active)
same,Potency,[2],12.3 µM (active) and 12 µM (active)
same,Potency,[3],2.99 µM (active) and 11.5 µM (active) and 5.9 µM (active)
same,Potency,[4],2.99 µM (active) and 9.16 µM (active) and 6.61 µM (active)
CCC(C)(C)c1ccc(CC(C)CN2C[C@@H](C)O[C@@H](C)C2)cc1 (some centres not stated),Potency,[1],4.9 µM (active)
same,Potency,[3],inactive
CC1=CC(=O)c2ccccc2C1=O,Potency,[1],15.5 µM (active)
same,Potency,[3],31.6 µM (active) and inactive
Cc1ccnc2c1NC(=O)c1cccnc1N2C1CC1,Potency,[1],inactive
same,Potency,[2],inactive
same,Potency,[9],inactive
COc1cc2c(Nc3ccc(Br)cc3F)ncnc2cc1OCC1CCN(C)CC1,Potency,[1],inactive
same,Potency,[2],inactive
same,Potency,[3],inactive and 3.65 µM (active) and 13.2 µM (active)
same,Potency,[4],5.15 µM (active) and 16.6 µM (active)
same,activity,[14],-17.2%
same,"activity change, negative = inhibition",[15],-2.94%
same,activity,[16],-14.2%
same,activity,[17],-14.3%
N[C@@H](C(=O)N[C@@H]1C(=O)N2C(C(=O)O)=C(Cl)CS[C@H]12)c1ccccc1,"activity change, negative = inhibition",[1],16.7% [at 11.5 µM] (inactive)
same,outcome,[3],inactive [at 9.23 µM]
same,"activity change, negative = cell killing",[4],-2.72% [at 9.23 µM] (inactive)
COc1ccc2cc3[n+](cc2c1OC)CCc1cc2c(cc1-3)OCO2,Potency,[1],1.55 µM (active)
same,Potency,[2],inactive
same,Potency,[3],11.9 µM (active) and 5.9 µM (active)
same,Potency,[4],11.9 µM (active) and 3.32 µM (active)
same,outcome,[5],inactive
same,outcome,[6],inactive
